Our source for the outcome and AC50 values is PubChem BioAssay (EPA / NIEHS).

Activity calls are given as the source filed them. The calls were made as follows: active = hit-call score of the fitted dose curve at least 0.9, where 1 is the maximum; inactive = score below 0.9.

Read-out in assay [1]: Transforming growth factor beta 1 (TGFb1), TGFB1 (gene 7040)
The assay is described as follows: BSK_KF3CT_TGFb1: BioMAP Diversity Plus: KF3CT Assay for Transforming growth factor beta 1 (TGFb1) Biomarker Activity (AID 2283072). To be noted: primary human keratinocytes with fibroblasts; actives raise or lower the signal. The gist of the method: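 ELISA quantifies TGF-b1 at 24 h post-dose in a primary human skin co-culture of keratinocytes and fibroblasts, with gain or loss judged against DMSO. Parallel SRB total-protein staining flags overt cytotoxicity.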

Read-out in assay [2]: C-C motif chemokine 2 (Homo sapiens) (UniProt P13500)
The assay is described as follows: BSK_KF3CT_MCP1: BioMAP Diversity Plus: KF3CT Assay for Monocyte Chemoattractant Protein 1 (MCP1/CCL2) Biomarker Activity (AID 2283073). Conditions: primary human keratinocytes with fibroblasts; actives raise or lower the signal. The gist of the method: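 Human keratinocyte plus foreskin fibroblast primary co-culture exposed to chemical for 24 h. MCP-1 levels measured by ELISA. Bidirectional curve fitting relative to DMSO negative control as baseline.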

Read-out in assay [3]: Matrix Metallopeptidase 9 (MMP9), MMP9 (gene 4318)
Kind of assay: BSK_KF3CT_MMP9: BioMAP Diversity Plus: KF3CT Assay for Matrix Metallopeptidase 9 (MMP9) Biomarker Activity (AID 2283074). To be noted: primary human keratinocytes with fibroblasts; actives raise or lower the signal. The gist of the method:
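ELISA read-out of MMP-9 at 24 h post-dosing in a co-culture of human skin keratinocytes and foreskin fibroblasts. Gain or loss of signal was fitted in both directions against DMSO.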

Read-out in assay [4]: urokinase plasminogen activator (uPA), PLAU (gene 5328)
The assay is described as follows: BSK_KF3CT_uPA: BioMAP Diversity Plus: KF3CT Assay for urokinase plasminogen activator (uPA) Biomarker Activity (AID 2283075). Conditions: primary human keratinocytes with fibroblasts; actives raise or lower the signal. The gist of the method:
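Skin co-culture (keratinocytes + foreskin fibroblasts), human primary; 24 h post-dose; uPA by ELISA; gain/loss fit vs DMSO baseline.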

Read-out in assay [5]: CD40, CD40 (gene 958)
The assay is described as follows: BSK_LPS_CD40: BioMAP Diversity Plus: LPS Assay for CD40 Biomarker Activity (AID 2283076). To be noted: primary human HUVEC with PBMC; actives raise or lower the signal. The gist of the method:
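Primary human umbilical vein endothelial cells co-cultured with peripheral blood mononuclear cells, LPS-stimulated, were dosed with chemical and read 24 h later. CD40 levels were measured by ELISA and fitted bidirectionally against DMSO as negative control and baseline.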

Read-out in assay [6]: E-selectin (Homo sapiens) (UniProt P16581)
The assay is described as follows: BSK_LPS_Eselectin: BioMAP Diversity Plus: LPS Assay for Eselectin Biomarker Activity (AID 2283077). Conditions: primary human HUVEC with PBMC; actives raise or lower the signal. The gist of the method:
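Human umbilical vein endothelial cells co-cultured with peripheral blood mononuclear cells under LPS stimulation; E-selectin measured by ELISA 24 h after chemical dosing. Activity fitted bidirectionally against DMSO as negative control and baseline.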

Read-out in assay [7]: Interleukin-8 (IL8), CXCL8 (gene 3576)
Kind of assay: BSK_LPS_IL8: BioMAP Diversity Plus: LPS Assay for Interleukin-8 (IL8) Biomarker Activity (AID 2283078). Conditions: primary human HUVEC with PBMC; actives raise or lower the signal. The gist of the method:
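Human umbilical vein endothelial cells co-cultured with PBMC were stimulated with LPS; IL-8 levels were measured by ELISA 24 h after chemical dosing. Activity was fitted bidirectionally against DMSO as negative control and baseline.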

The nature of assay [8]: BSK_LPS_SRB: Viability Assessment in the BioMAP Diversity Plus: LPS Assay (AID 2283079).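 Also: total protein by sulforhodamine B absorbance as a cytotoxicity measure; measured one day after compound addition.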 Conditions: primary human HUVEC with PBMC. An outline of the steps: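 Human umbilical vein endothelial cells co-cultured with PBMC (LPS system) were dosed for 24 h. Total protein was stained with 0.1% sulforhodamine B after 10% TCA fixation, read at 560 nm, and fitted bidirectionally against DMSO baseline.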

Read-out in assay [9]: Interleukin-1 alpha (IL1a), IL1A (gene 3552)
Kind of assay: BSK_LPS_IL1a: BioMAP Diversity Plus: LPS Assay for Interleukin-1 alpha (IL1a) Biomarker Activity (AID 2283080). To be noted: primary human HUVEC with PBMC; actives raise or lower the signal. The gist of the method:
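Human umbilical vein endothelial cells co-cultured with peripheral blood mononuclear cells were LPS-stimulated and exposed to test chemicals for 24 h. IL-1 alpha was quantified by ELISA, with bidirectional curve fitting against DMSO as the negative control and baseline.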

Read-out in assay [10]: Monocyte Chemoattractant Protein-1 (MCP1), CCL2 (gene 6347)
Kind of assay: BSK_LPS_MCP1: BioMAP Diversity Plus: LPS Assay for Monocyte Chemoattractant Protein-1 (MCP1) Biomarker Activity (AID 2283081). Conditions: primary human HUVEC with PBMC; actives raise or lower the signal. An outline of the steps:
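HUVEC plus PBMC co-culture (human primary cells, LPS system) exposed to test chemical for 24 h; MCP-1 measured by ELISA. Bidirectional curve fitting against DMSO baseline; parallel SRB total-protein staining flags overt cytotoxicity.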

Assay [11] in a line: BSK_LPS_PGE2: BioMAP Diversity Plus: LPS Assay for Prostaglandin E2 (PGE2) Biomarker Activity (AID 2283082). To be noted: primary human HUVEC with PBMC; actives raise or lower the signal. The gist of the method: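 PGE2 release measured by ELISA in an LPS-activated co-culture of human umbilical vein endothelial cells and peripheral blood mononuclear cells, read at 24 h post-dosing. DMSO served as baseline for bidirectional curve fitting.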

Read-out in assay [12]: Macrophage colony-stimulating factor (MCSF), CSF1 (gene 1435)
The assay is described as follows: BSK_LPS_MCSF: BioMAP Diversity Plus: LPS Assay for Macrophage colony-stimulating factor (MCSF) Biomarker Activity (AID 2283083). To be noted: primary human HUVEC with PBMC; actives raise or lower the signal. The gist of the method: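 Human umbilical vein endothelial cells co-cultured with peripheral blood mononuclear cells were exposed to compound for 24 h. M-CSF levels were measured by ELISA, and bidirectional curve fitting used DMSO as the negative control and baseline.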

Read-out in assay [13]: Tissue Factor, F3 (gene 2152)
Kind of assay: BSK_LPS_TissueFactor: BioMAP Diversity Plus: LPS Assay for Tissue Factor Biomarker Activity (AID 2283084). Conditions: primary human HUVEC with PBMC; actives raise or lower the signal. An outline of the steps:
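Human umbilical vein endothelial cells co-cultured with peripheral blood mononuclear cells were dosed and stimulated with LPS. Cell-surface CD142 was quantified by ELISA at 24 h. Activity was fitted bidirectionally against DMSO baseline.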

Read-out in assay [14]: Tumor necrosis factor (Homo sapiens) (UniProt P01375)
Kind of assay: BSK_LPS_TNFa: BioMAP Diversity Plus: LPS Assay for Tumour Necrosis Factor alpha (TNFa) Biomarker Activity (AID 2283085).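 As to AC50: TNFa protein level quantified by ELISA in the co-culture.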 To be noted: primary human HUVEC with PBMC; actives raise or lower the signal. The gist of the method:
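TNFa was quantified by ELISA in LPS-activated co-cultures of human endothelial cells and PBMC, 24 h post-dosing. Both increases and decreases versus DMSO were fitted.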

Read-out in assay [15]: Vascular cell adhesion molecule 1 (VCAM1), VCAM1 (gene 7412)
The assay is described as follows: BSK_LPS_VCAM1: BioMAP Diversity Plus: LPS Assay for Vascular cell adhesion molecule 1 (VCAM1) Biomarker Activity (AID 2283086). To be noted: primary human HUVEC with PBMC; actives raise or lower the signal. An outline of the steps: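 VCAM-1 quantified by ELISA in an LPS-activated co-culture of human endothelial cells and peripheral blood mononuclear cells, read 24 h post-treatment. Fitted in both directions versus DMSO; parallel SRB staining flags overt cytotoxicity.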

Read-out in another assay: CD38, CD38 (gene 952)
The assay is described as follows: BSK_SAg_CD38: BioMAP Diversity Plus: SAg Assay for CD38 Biomarker Activity (AID 2283087). Conditions: primary human HUVEC with PBMC; actives raise or lower the signal. An outline of the steps: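 CD38 quantified by ELISA (fluorescence) in a superantigen-activated endothelial cell–PBMC co-culture at 24 h post-dose. Activity fitted in both directions relative to DMSO; parallel SRB and Alamar Blue cytotoxicity read-outs.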

Read-out in the next assay: CD69, CD69 (gene 969)
The assay is described as follows: BSK_SAg_CD69: BioMAP Diversity Plus: SAg Assay for CD69 Biomarker Activity (AID 2283089).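 As to AC50: cell surface CD69 protein quantified by ELISA with fluorescence detection.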 To be noted: primary human HUVEC with PBMC; actives raise or lower the signal. The gist of the method:
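Primary human vascular co-culture (umbilical vein endothelium with peripheral blood mononuclear cells) exposed to test chemical for 24 h. CD69 levels quantified by fluorescence ELISA; DMSO served as negative control for bidirectional fitting.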

Read-out in assay [16]: Monocyte Chemoattractant Protein-1 (MCP1), CCL2 (gene 6347)
Kind of assay: BSK_SAg_MCP1: BioMAP Diversity Plus: SAg Assay for Monocyte Chemoattractant Protein-1 (MCP1) Biomarker Activity (AID 2283090). To be noted: primary human HUVEC with PBMC; actives raise or lower the signal. The gist of the method:
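Values derive from bidirectional fitting of ELISA-measured MCP1 against DMSO controls. Readings were taken 24 h after dosing human vascular endothelial cells co-cultured with peripheral blood mononuclear cells under superantigen stimulation.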

Read-out in assay [17]: E-selectin (Homo sapiens) (UniProt P16581)
Kind of assay: BSK_SAg_Eselectin: BioMAP Diversity Plus: SAg Assay for Eselectin Biomarker Activity (AID 2283091). To be noted: primary human HUVEC with PBMC; actives raise or lower the signal. The gist of the method:
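HUVEC co-cultured with PBMC, compound dosed then read at 24 h; E-selectin measured by ELISA. Activity fitted bidirectionally against DMSO as negative control and baseline.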

Read-out in assay [18]: CD40, CD40 (gene 958)
Kind of assay: BSK_SAg_CD40: BioMAP Diversity Plus: SAg Assay for CD40 Biomarker Activity (AID 2283088). To be noted: primary human HUVEC with PBMC; actives raise or lower the signal. An outline of the steps: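 Human umbilical vein endothelial cells co-cultured with PBMC; CD40 levels measured by ELISA with fluorescence read-out 24 h after chemical dosing. Gain or loss of signal fitted bidirectionally against DMSO baseline.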

Sequence of E-selectin (Homo sapiens) (P16581 whole entry, looked up): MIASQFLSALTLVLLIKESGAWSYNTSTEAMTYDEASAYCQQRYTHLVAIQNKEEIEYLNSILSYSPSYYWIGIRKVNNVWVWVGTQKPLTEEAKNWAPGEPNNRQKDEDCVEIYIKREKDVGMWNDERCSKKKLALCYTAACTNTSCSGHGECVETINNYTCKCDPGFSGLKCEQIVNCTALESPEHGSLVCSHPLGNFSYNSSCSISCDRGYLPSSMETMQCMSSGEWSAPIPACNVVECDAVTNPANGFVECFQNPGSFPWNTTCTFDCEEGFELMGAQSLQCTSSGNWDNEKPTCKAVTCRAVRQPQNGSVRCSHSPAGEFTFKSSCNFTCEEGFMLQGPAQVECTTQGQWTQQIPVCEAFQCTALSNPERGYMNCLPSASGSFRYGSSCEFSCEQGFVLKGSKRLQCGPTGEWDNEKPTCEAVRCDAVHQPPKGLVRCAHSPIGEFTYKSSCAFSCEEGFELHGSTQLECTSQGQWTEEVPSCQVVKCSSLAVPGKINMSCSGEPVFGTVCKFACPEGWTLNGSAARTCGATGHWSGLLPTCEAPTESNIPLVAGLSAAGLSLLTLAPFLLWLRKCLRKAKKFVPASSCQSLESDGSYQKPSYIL
Sequence of Tumor necrosis factor (Homo sapiens) (P01375 whole entry, looked up): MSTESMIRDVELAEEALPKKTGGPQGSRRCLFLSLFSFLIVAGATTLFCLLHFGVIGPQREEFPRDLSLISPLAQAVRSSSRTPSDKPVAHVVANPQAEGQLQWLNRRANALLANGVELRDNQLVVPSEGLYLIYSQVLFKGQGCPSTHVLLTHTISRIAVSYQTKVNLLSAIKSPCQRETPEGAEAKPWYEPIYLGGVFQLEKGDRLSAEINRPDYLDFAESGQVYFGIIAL

For the molecule `C=CCOC(=O)C(C)(C)OC(=O)c1cc(-n2c(=O)cc(C(F)(F)F)n(C)c2=O)ccc1Cl`, the result in assay [1], in [3], in [4], in assay [6], in assay [7] and in assay [8] was inactive. For the same molecule, the outcome in assay [9], in [10], in [11], in assay [13], in [14] and in [15] was inactive. The result in assay [16] was inactive. For the same molecule, the AC50 in [2] is 1.89 µM (active); in the assay with CD40, CD40 (gene 958) [5], 6.73 µM (active); in [12] it was 13.9 µM (active); with CD38, CD38 (gene 952), 10.8 µM (active); with CD69, CD69 (gene 969) it was 6.29 µM (active); in [17], 31.1 µM (active).
Consider `CC(C)C1(C)N=C(c2ncccc2C(=O)O)NC1=O` (configuration not stated), for which the outcome is “inactive” in [1]; “inactive” in assay [2]; “inactive” in assay [3]; “inactive” in assay [4]; “inactive” with CD40, CD40 (gene 958) [5]; “inactive” in assay [6]. Besides, the result in assay [7], in assay [8], in [9], in assay [10], in assay [11] and in assay [12] was inactive. The outcome in assay [13] is “inactive”; in assay [14], “inactive”; in assay [15], “inactive”; with CD38, CD38 (gene 952), “inactive”; in the assay with CD40, CD40 (gene 958) [18], “inactive”; in [16], “inactive”. Also, the outcome in assay [17] was inactive.
As to `C=C(C)CN(CC)c1c([N+](=O)[O-])cc(C(F)(F)F)cc1[N+](=O)[O-]`, the outcome in assay [1], in assay [3], in assay [4], in assay [6], in [7] and in [8] was inactive. Further, the outcome is “inactive” in [9]; “inactive” in assay [10]; “inactive” in [11]; “inactive” in [12]; “inactive” in assay [13]; “inactive” in the assay with CD40, CD40 (gene 958) [18]. The outcome with CD69, CD69 (gene 969) was “inactive”; in assay [16], “inactive”. The AC50 in the assay with CD40, CD40 (gene 958) [5] is 20 µM (active); in [14], 5.11 µM (active); in assay [15], 20 µM (active); in the assay with CD38, CD38 (gene 952), 33.7 µM (active); in assay [17], 33.7 µM (active).

Broadly, the AC50 is the midpoint of the concentration-response curve, whichever way the signal moves.
